Assay outcomes deposited in PubChem BioAssay by National Center for Advancing Translational Sciences (NCATS).
D1 potentiator – Potentiators of Human D1 Dopamine Receptor: qHTS; D(1A) dopamine receptor (Homo sapiens), P21728; HEK293 TREx D1 cells, calcium flux, dopamine EC20 potentiation; potentiation, % at 10 µM; 0.036% of 360,000 active; in the data active means potentiation above about 30%; further: 0% is about no effect
D1 antagonist – Antagonist of Human D 1 Dopamine Receptor: qHTS | D(1A) dopamine receptor (Homo sapiens), P21728 | HEK293 TREx D1 cells, calcium flux, dopamine EC80; stronger effect = lower value | activity change, negative = inhibition, % at 10 µM | 3.2% of 360,000 active | AID 504652, 2011; in the data active means activity change below about -30%; further: on the % scale 0 is the no-effect control and ±100 the full control effect
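HEK293 T-REx cells expressing inducible, force-coupled D1 receptor; no-wash Ca dye, 30–90 min RT. Cmpd → 180 s read at 1 Hz → EC80 DA → 180 s read.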
DRD3 antagonist – qHTS of D3 Dopamine Receptor Antagonist: qHTS | D3R cells, DiscoveRx beta-arrestin luminescence, antagonist mode; stronger effect = lower value | max response, negative = inhibition, % | 2.5% of 360,000 active | D(3) dopamine receptor (Homo sapiens), P35462; in the data active means max response below about -50%; inconclusive means no clear call, values can overlap the other calls; further: on the % scale 0 is the no-effect control and ±100 the full control effect
Target sequence (P35462 whole entry, looked up): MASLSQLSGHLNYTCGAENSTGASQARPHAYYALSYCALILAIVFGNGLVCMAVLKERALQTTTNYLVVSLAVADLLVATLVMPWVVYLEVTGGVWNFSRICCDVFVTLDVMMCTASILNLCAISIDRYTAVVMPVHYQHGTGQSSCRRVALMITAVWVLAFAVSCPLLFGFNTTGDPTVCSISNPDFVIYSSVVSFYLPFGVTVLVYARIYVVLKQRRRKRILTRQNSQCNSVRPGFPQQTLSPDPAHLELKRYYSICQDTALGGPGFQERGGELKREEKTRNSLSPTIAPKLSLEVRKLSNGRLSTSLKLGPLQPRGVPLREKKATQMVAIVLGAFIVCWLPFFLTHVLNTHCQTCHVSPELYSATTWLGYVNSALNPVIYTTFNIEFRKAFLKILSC
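Cells expressing the human receptor were seeded at 1500 cells/well, incubated overnight at 37 degrees C in 5% CO2, then exposed to library compounds with dopamine controls for 90 minutes at 37 degrees C before luminescent detection.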
D3 ag – qHTS of D3 Dopamine Receptor Agonist: qHTS; D3R DiscoveRx beta-arrestin cells, luminescence, 90 min; 0.58% of 410,000 active; AID 652048, 2013; max activation, %; in the data active means max activation above about 30%; further: 0% is about no effect
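Agonist-mode cell screen: cells plated at 1500/well and incubated overnight at 37 °C, then exposed to library compounds for 90 min at 37 °C. Detection reagent was added for 30–60 min at room temperature, and luminescence was read.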
D1 agonist – Allosteric Agonists of the Human D1 Dopamine Receptor: qHTS; D(1A) dopamine receptor (Homo sapiens), P21728; HEK293 T-REx D1 cells, calcium flux, agonist mode; activation, % at 2 µM; 1% of 360,000 active; in the data active means activation above about 30%; further: 0% is about no effect
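Tetracycline-induced HEK293 TREx D1 cells, force-coupled to calcium signalling, were dye-loaded with a no-wash calcium kit. Compound was pin-added after a 10 s baseline. Fluorescence was read kinetically at 1 cycle/s for 180 s, with calcium rises flagged as agonism.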
Numbers without * were called inactive; ? = inconclusive; · = no result shown; ! = not confirmed by another sample. This is a sample that favours compounds with a hit; in the whole collection about 6% have one here.

SMILES	D1 potentiator	D1 antagonist	DRD3 antagonist	D3 ag	D1 agonist
COc1ccc(CCC(C)Nc2ccc(F)c(F)c2)cc1 (centres undefined)	-10.8	9.0	1.6	-4.8	1.0
COC(=O)c1cc(CSc2nc3ccc(C)cc3[nH]2)oc1C	-1.4	-47.0*	44.7	-3.4	4.5
C=CC1=C2C=C(C3CC3)N(CCCN(CC)CC)C=C2C(=O)C(C)(OC(=O)c2ccco2)C1=O (centres undefined)	·	·	-13.0	46.2*	·
Cc1nccc(-c2cccc(N/N=C(\C#N)C(=O)c3ccccc3)c2)n1	-0.8	4.5	33.5	-0.6	6.8
COc1cc(OC)c2c(-c3ccccc3)cc(=O)oc2c1C(CCN1CCOCC1)c1ccc2c(c1)OCO2 (centres undefined)	·	·	-14.8	-40.3	·
Cc1cccc(N2CCN(c3ncnc4c3nc3n4CCCCC3)CC2C)c1 (centres undefined)	0.1	-7.4	·	11.7	4.0
Cc1nn2c(=O)cc(COC(=O)c3cccs3)nc2s1	-3.2	10.1	·	5.2	1.7
O=S(=O)(Cc1cc(-c2ccccc2Cl)no1)c1ccccc1	-9.0	-20.8	-2.4	0.8	37.2*
Cc1ccc(S(=O)(=O)N2CCC(=O)N(CCOC(=O)Nc3ccccc3C)CC2)cc1	-5.9	-31.0*	38.5	-0.5	-4.1
CS(=O)(=O)N1CCc2cc(C(=O)Nc3cccc(F)c3)ccc21	-0.4	-5.6	·	-12.0	1.5
Cc1ccc(CNC(=O)c2c(O)nc3ccccn3c2=O)cc1	-2.0	5.1	·	1.3	2.5
N#C/C(=N\Nc1cccc(C(F)(F)F)c1)C(=O)c1ccsc1	-2.9	-32.4*	-5.9	6.4	22.3
CC(C)Sc1nc2ccc(Br)cc2[nH]1	-4.7	-32.8*	11.9	1.5	4.7
OC(COc1ccc(CNCCc2ccc(C(F)(F)F)cc2)cc1)CN1CCCCC1 (centres undefined)	-3.0	-37.5*	?	-12.1	34.5*
c1ccc(-n2nnnc2CN2CCOCC2)cc1	4.1	2.7	1.2	0.0	2.7
CCN(CC)C(=O)CSc1nc2c(c(=O)n(C)c(=O)n2C)n1Cc1ccccc1	-1.1	1.3	·	2.1	0.5
CCOc1ccccc1N(CC)C(=O)Cn1ncc2c([nH]c3ccccc32)c1=O	-2.3	11.6	·	5.0	5.7
COc1ccc(NC(=O)Cn2nnc(-c3ccccc3F)n2)cc1Cl	6.7	-4.0	0.8	-2.7	6.9
Cc1[nH]c2ccccc2c1C(=O)CSc1nc2ncc(Cl)cc2[nH]1	-2.6	11.2	-60.8*	-8.9	-0.1
O=C(Cn1cnc2ccccc21)N/N=C/c1ccc([N+](=O)[O-])cc1	0.6	-4.2	-16.9	-0.5	3.6
COc1cccc(C2=CC(=O)C[C@H](c3ccc(Cl)cc3)C2)c1OC	-4.3	-16.2	-4.6	0.0	12.2
COc1ccc(-c2nnc(SCC(=O)Nc3cccc(C(F)(F)F)c3)nc2-c2ccc(OC)cc2)cc1	0.3	7.3	·	-0.8	6.8
CN(C)CC#CCCCCCCC#CCN(C)C	-1.3	0.2	·	·	2.5
COc1cccc(NC(=O)Nc2ccc(CC(=O)O)cc2)c1	-0.8	1.8	-6.3	-3.4	1.4
Cc1ccccc1OCC(=O)Nc1ccc2nc(SCc3ccccc3)sc2c1	-0.8	-9.9	·	0.9	5.2
SMILES	D1 potentiator	D1 antagonist	DRD3 antagonist	D3 ag	D1 agonist
COc1cc(OC)c2c(C)c(Cl)c(=O)oc2c1	-9.8	-36.3*	18.3	-4.1	-0.6
CC(=O)Nc1ccc(N2CCC(C)CC2)c([N+](=O)[O-])c1	-1.3	5.2	-8.2	7.5	-1.3
CCN(Cc1ccccc1)S(=O)(=O)c1ccc(F)c(C(=O)Nc2cc(C(F)(F)F)ccc2Cl)c1	-2.0	-30.0*	·	-10.0	19.2
CCC(Sc1nc2nccnc2c(=O)n1Cc1ccc(Cl)cc1)C(=O)NC1CCCCC1 (centres undefined)	-0.3	9.1	·	-9.2	-0.1
Fc1cccc(NCc2ccccc2-c2nnc(-c3ccccc3Cl)o2)c1	6.6	6.9	·	-0.9	3.1
Cc1ccc(OCCCCn2cnc3ccccc32)cc1	-2.6	-36.6*	13.1	2.6	11.9
O=C(NC1CC1)C1=C[C@H](c2csc3ccccc23)C[C@H](OCc2ccc(CO)cc2)O1	-3.2	-3.7	-26.3	3.7	2.4
COCCCN=C1NN=C(c2cc(C)n(-c3ccccc3F)c2C)CS1	5.0	-32.2*	?	-13.5	32.5*
CCc1ccc(NC(=O)C2CCN(S(=O)(=O)c3ccc4c(c3)CC(C)N4C(C)=O)CC2)cc1 (centres undefined)	-5.2	-31.1*	36.6	6.8	2.9
C=CCn1c(=O)/c(=C\c2ccccn2)s/c1=C(/C#N)C(=O)NCC1CCCO1 (centres undefined)	-5.2	-27.6	-0.3	3.7	150.8*
CN(C)CCCOC(=O)N1c2ccccc2C=Cc2ccccc21	-5.0	-2.6	-61.5*	-2.0	5.9
COc1ccc([N+](=O)[O-])cc1NC(=O)C(C)N(C)Cc1ccc(Br)cc1 (centres undefined)	-13.7	-6.5	-64.3*	-24.0	-0.2
O=C(NC1CCCC1)C1CCN(S(=O)(=O)c2cccc3cccnc23)CC1	4.0	14.3	4.8	-0.7	-1.1
CN(C)c1c([N+](=O)[O-])cc2[nH]c(=O)[nH]c2c1[N+](=O)[O-]	-1.1	·	-69.3*	-15.7	-0.5
O=C(CCCOc1ccc(Cl)cc1Cl)Nc1ccccc1C(=O)O	-2.4	-10.1	21.2	6.5	0.6
COc1ccc(O)c(C(=O)c2cc(C#N)c(=O)n(-c3ccc(Cl)cc3)c2)c1	-1.1	7.5	16.6	10.5	14.5
C/C=C/c1cc(CN2CCN(c3ccccc3)CC2)c(O)c(OC)c1	1.8	-10.6	-98.1*	-20.2	2.7
O=C(C1CCN(S(=O)(=O)c2cccc3nonc23)CC1)N1CCN(c2ccccc2F)CC1	-2.5	-36.7*	·	5.1	-0.6
Cc1ccc(CN2C(=O)c3ccccc3CC2(C)C(=O)NC2CCCCC2)cc1 (centres undefined)	-4.2	7.1	·	0.6	0.9
COc1ccc(/C=C/CN2CCCC(CCC(=O)NCc3ccc(F)c(F)c3)C2)cc1 (centres undefined)	-1.1	-21.2	-55.4*	-32.2	21.1
O=C(Cn1[nH]c(=O)c2ccccc2c1=O)N1CC=C(c2ccccc2)CC1	-8.3	-30.4*	26.3	1.8	3.5
CNC(=O)CSc1nnc(-c2cnccn2)n1C	5.1	-14.7	-2.4	-1.0	1.1
